Only some compounds are listed: those with a hit (about 28% of all), similar ones and a draw of the others.
DAT uptake mod: changed hDAT dopamine uptake under cocaine IC80, either direction, primary screen, cocaine antagonist project, cell-based, LLC-PK1 hDAT, [14C]-dopamine uptake, MLSMR | Sodium-dependent dopamine transporter (Homo sapiens), Q01959 | LLC-PK1 hDAT cells, [14C]-dopamine uptake with cocaine IC80; actives deviate in either direction | B-score at 10 µM | 110,000 compounds, 1.3% hits | AID 449768, 2010;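 active = Z score or B-score, a plate-position-corrected score, falls beyond the plate's 99.7% confidence bounds, in either direction; inactive = both scores lie inside the 99.7% bounds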;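 also: scored against the spread of the other compound wells on the same plate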
Target sequence (Q01959 whole entry, looked up): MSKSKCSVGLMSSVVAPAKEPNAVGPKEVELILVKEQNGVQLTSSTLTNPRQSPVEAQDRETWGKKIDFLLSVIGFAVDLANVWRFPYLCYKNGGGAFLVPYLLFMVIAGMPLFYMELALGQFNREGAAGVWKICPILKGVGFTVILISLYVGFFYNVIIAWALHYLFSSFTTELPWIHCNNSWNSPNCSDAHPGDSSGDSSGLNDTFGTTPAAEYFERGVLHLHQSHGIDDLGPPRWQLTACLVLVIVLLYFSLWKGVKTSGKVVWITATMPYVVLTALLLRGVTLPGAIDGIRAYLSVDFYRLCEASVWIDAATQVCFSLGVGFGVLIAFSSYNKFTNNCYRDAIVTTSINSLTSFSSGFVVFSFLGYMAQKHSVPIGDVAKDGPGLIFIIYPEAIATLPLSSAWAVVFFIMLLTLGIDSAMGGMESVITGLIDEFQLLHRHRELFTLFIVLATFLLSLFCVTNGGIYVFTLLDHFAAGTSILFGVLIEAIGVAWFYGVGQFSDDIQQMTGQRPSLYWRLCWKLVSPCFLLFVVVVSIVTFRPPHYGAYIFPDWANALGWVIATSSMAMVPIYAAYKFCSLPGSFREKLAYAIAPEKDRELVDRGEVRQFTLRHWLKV
CYP2C19 act: human CYP2C19 activators, primary screen, biochemical, luminescence; activation factor at 5 µM; recombinant CYP2C19, luciferin-H EGE luminescence; stronger effect = higher value; 0 = fully inhibited enzyme, 1 = untreated enzyme; Cytochrome P450 2C19 (Homo sapiens), P33261; AID 1025, 2008; 96,000 tested, under 10 active;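 active = activation factor of at least 2 at 5 µM in the primary screen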;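 also: 0 = wells with 2.5 mM tranylcypromine and 1 = vehicle-only wells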
D1 allo mod: D1 CRE-luciferase signal change, two-sided – cell-based, HEK293 D1, dopamine EC30, D1 allosteric modulator project, primary screen; 58,000 compounds, 5.9% hits; AID 641, 2007; B-score at 10 µM; dopamine EC30 potentiation; actives deviate in either direction;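 active = luminescence count or its row- and column-corrected plate score outside the 99.7% band of the plate's sample wells, on either side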
CYP2C9 act: human CYP2C9 activators, primary screen, biochemical, luminescence. Cytochrome P450 2C9 (Homo sapiens), P11712. recombinant CYP2C9, luciferin-H conversion; stronger effect = higher value; factor 1 = untreated enzyme, 0 = blocked. activation factor at 5 µM. 96,000 compounds, 1.4% hits. AID 1024, 2008;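 active = activation factor of 2 or more for CYP2C9 at a 5 µM dose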;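 also: 0 = sulfaphenazole-blocked wells and 1 = vehicle-only wells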
CYP2C9 inh: blockers of cytochrome P450 2C9 activity – biochemical, luminescence, ADME assay, primary screen; P11712; CYP2C9 Supersomes, luciferin-H conversion; inhibition, % at 5 µM; 96,000 compounds, 20% hits; AID 777, 2007;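 active = blocking of liver enzyme CYP2C9 beyond about 50% at 5 µM, limit read from the data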
CYP2C19 inhib: blockers of cytochrome P450 2C19 activity – biochemical, luminescence, ADME assay, primary screen. inhibition, % at 5 µM. P33261. 96,000 compounds, 21% hits. CYP2C19 Supersomes, luciferin-H EGE luminescence, 30 min;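 active = CYP2C19 inhibition above a set limit at 5 µM in the primary screen, cut at about 50% in these data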;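 also: plate controls were negative control wells for no effect and 2.5 mM tranylcypromine positive control for full effect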
D1 mod confirm: D1 receptor positive allosteric modulators, retest, confirmation, cell-based, HEK293 D1, CRE-luciferase, duplicate | shares compounds with D1 allo mod | dopamine EC30 potentiation; stronger effect = higher value | luminescence at 10 µM | 2,200 compounds, 88% hits;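 active = luminescence in either of two replicates above the same-plate mean plus 3 SD of the low-dose dopamine control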
D1 no dopamine: D1 receptor agonism without dopamine, confirmation, mechanism study for D1 allosteric modulator project, cell-based, HEK293 D1, CRE-luciferase, secondary assay 1. luminescence, no dopamine; stronger effect = higher value. AID 646, 2007. shares compounds with D1 allo mod. luminescence at 10 µM. 1,900 compounds, 0.8% hits; in the data active = luminescence above about 3900
Isoprot counter: alters isoproterenol CRE-luciferase response in HEK293 cells; shares compounds with D1 allo mod; calls only at 10 µM; 2,200 compounds, 63% hits; HEK293 D1 CRE-luciferase, isoproterenol EC30 counter-screen;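 active = luminescence in either replicate above plate mean of wells with a partly effective reference agonist dose plus 3 SD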;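 also: isoproterenol raises cAMP through native beta-adrenoceptor Gs so signal bypasses D1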
* hit, by the source's call; i = inactive; nt = not tested or not shown; + = active, no number.

SMILES	DAT uptake mod	CYP2C19 act	D1 allo mod	CYP2C9 act	CYP2C9 inh	CYP2C19 inhib	D1 mod confirm	D1 no dopamine	Isoprot counter
CCOC(=O)C1CCN(C(=O)c2ccco2)CC1	-0.15	0.4	4.4*	0.8	24	63*	4108	1740	i
O=C(CN1C(=O)C2CC=CCC2C1=O)NC1CCCc2ccccc21 (stereo unspecified)	0.84	1.2	nt	0.9	5	-18	nt	nt	nt
Cc1ccc2c(Cl)c(C(=O)Nc3cc(C)on3)sc2c1	0.82	0.9	nt	0.8	17	10	nt	nt	nt
CCn1cc(C(=O)OCC(=O)NCc2ccc3c(c2)OCO3)c(=O)c2ccc(C)nc21	1.4	0.8	2.7*	0.7	27	22	8368*	1576	+
CCNC(=O)CCSc1nc2cc(Cl)ccc2o1	0.29	nt	nt	nt	nt	nt	nt	nt	nt
CCN1CCN(C(c2cccs2)C(C)NC(=O)CC(C)C)CC1 (stereo unspecified)	0.0024	1	4.7*	1	-2	0	3812	1520	i
COc1ccc(CN2C(=O)c3cccnc3C2Nc2cc(Cl)ccc2OC)cc1 (stereo unspecified)	-2.2	0.4	12*	0.5	48	63*	26704*	1696	+
COc1ccc(-c2csc(Cc3nnc4n3CCCCC4)n2)cc1OC	-0.37	0.9	20*	1	0	8	24836*	1564	+
NC(=O)CSc1nc2scc(-c3ccco3)c2c(=O)n1-c1ccccc1	0.37	0.9	3.4*	0.6	38	14	10400*	nt	i
COC(=O)c1cc(NC(=O)c2ccccc2)c(=O)oc1C/C=N\OCc1ccc(Cl)cc1Cl	0.75	0.9	nt	1	-3	7	nt	nt	nt
Cc1cnc(NC(=O)c2c(O)c3cccc4c3n(c2=O)CCC4)s1	-1.8	0.9	0.11	0.9	13	14	nt	nt	nt
COc1ccc2c(c1)c1ncn(CCN3CCCC3)c(=O)c1n2C	-0.15	1.1	-1.9	0.9	11	-14	nt	nt	nt
CCCc1nc(SCC(=O)Nc2cc(C)on2)c2ccccc2n1	0.0059	0.9	0.98	0.7	32	10	nt	nt	nt
COC(=O)c1ccccc1NC(=O)COc1ccc(S(=O)(=O)N2CCCC2)cc1C	0.81	1	3.2*	1.2	-19	0	5776*	1512	i
CC(=O)CSc1nnc(-c2ccc3c(c2)OCO3)o1	-1.8	nt	nt	nt	nt	nt	nt	nt	nt
CCC(C)NC(=O)c1cnn2c(C)c3c(nc12)CCCC3 (stereo unspecified)	-0.13	1	7*	1.1	-12	2	11440*	1904	+
Cc1ccc(Cn2c(=N)c(C(=O)NCc3ccco3)cc3c(=O)n4ccccc4nc32)cc1	nt	nt	-1.3	nt	nt	nt	nt	nt	nt
CCCNc1nc(-c2cc(-c3ccc(Cl)cc3)on2)cc(C(C)C)n1	-0.45	nt	nt	nt	nt	nt	nt	nt	nt
CCOC(=O)c1ccc(N2C(=O)C(O)=C(C(C)=O)C2c2ccc(O)c(OC)c2)cc1 (stereo unspecified)	0.18	0.9	2.5*	0.2	81*	9	5200	1280	i
Nc1c(S(=O)(=O)c2cccc(Cl)c2)c2nc3ccccc3nc2n1/N=C/c1ccc(O)c(O)c1	-0.019	1.1	0.18	0.9	8	-13	nt	nt	nt
CC(NC(=O)Cn1nc(C(=O)O)c2ccccc2c1=O)c1ccccc1 (stereo unspecified)	0.53	nt	0.19	nt	nt	nt	nt	nt	nt
O=C1C2C3C=CC(C3)C2C(=O)N1Cc1cccnc1 (stereo unspecified)	-0.69	1.1	0.99	1	3	-6	nt	nt	nt
CCOC(=O)CSC1=Nc2ccccc2C2=NC(CC(=O)NCc3ccc(OC)cc3)C(=O)N12 (stereo unspecified)	0.44	nt	0.084	nt	nt	nt	nt	nt	nt
CC(CSc1nc2ccccc2s1)Cn1c(N2CCCC2)nc2c1c(=O)[nH]c(=O)n2C (stereo unspecified)	0.5	1	2.5*	0.8	21	4	13288*	nt	+
CCn1cc(C(=O)OCC(=O)OC2CC(C)CCC2C(C)C)c(=O)c2ccc(C)nc21 (stereo unspecified)	0.13	0.3	6.4*	0.5	49	75*	9780*	1408	i
SMILES	DAT uptake mod	CYP2C19 act	D1 allo mod	CYP2C9 act	CYP2C9 inh	CYP2C19 inhib	D1 mod confirm	D1 no dopamine	Isoprot counter
Cc1cccc2cc(CN(CC3CCCO3)C(=O)NC3CCCCC3)c(=O)[nH]c12 (stereo unspecified)	0.65	0.9	0.68	0.8	17	8	nt	nt	nt
O=C(NC1CCCC1)c1cccc(S(=O)(=O)N2CCCCC2)c1	0.011	0.9	0.48	0.8	24	8	nt	nt	nt
c1ccc(-c2csc3ncn4cnnc4c23)cc1	0.73	0.9	18*	0.9	7	9	18512*	1700	+
COc1ccc(C(=O)Nn2c(C)ccc2C)cc1OC	0.02	1	9.6*	1.1	-14	-4	11780*	1660	+
Cc1nc2ccccc2c2oc(C(=O)NCCN3CCN(C)CC3)cc12	0.0018	1.1	2.6*	1.1	-13	-14	5656	1600	i
Cc1c(-c2ccccc2)nc(N)c(C#N)c1-c1ccco1	-0.044	0.3	5*	0.5	45	69*	15044*	1636	i
CC(C)(C)C(=O)/C=C(\N)c1ccncc1	0.055	0.7	-0.38	0.8	19	35	nt	nt	nt
c1cncc(-c2nc(NCc3ccco3)c3ccccc3n2)c1	-0.031	0.8	7.3*	0.4	62*	24	11656*	nt	+
CCCNC(=O)c1ccc(N(Cc2ccccc2)S(C)(=O)=O)cc1	-0.063	0.6	nt	0.7	26	35	nt	nt	nt
O=c1c2c(-c3cccs3)csc2ncn1-c1ccc(Br)cc1	-1.5	0.6	nt	0.7	32	37	nt	nt	nt
Cc1cc(-c2ccco2)c(C#N)c2nc3ccccc3n12	-0.23	1	1.4	1	5	4	nt	nt	nt
CCOC(=O)c1nn(-c2ccccc2)c(C#N)c1NC(=O)c1nn(CC)cc1Br	0.056	0.8	4.3*	0.3	72*	25	8684*	nt	+
COc1ccc(Nc2ncccc2C(=O)Nc2ccccc2)cc1	0.024	0.8	-0.051	0.9	14	17	nt	nt	nt
COc1ccccc1N1CCN(/N=C\c2ccc(C)o2)CC1	0.54	0.9	nt	1.3	-33	6	nt	nt	nt
